Screening results as filed in PubChem BioAssay.
Gal4-VP16 FLuc – inhibits Gal4-VP16 luciferase reporter, ROR gamma counter-screen; Drosophila S2 Gal4-VP16 UAS-luciferase, luminescence, 20 h; Potency, µM (highest dose often 53.6 µM), for inactives: at the top dose activity, negative = inhibition, most hits filed as inhibitors; 310,000 compounds, 3.5% hits;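 note: Gal4-VP16 expression switched on by copper sulfate through the metallothionein promoter; potency is the fitted concentration of half-maximal effect; nearly all actives have a fitted effect of over 50% in size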
RORg inh – ROR gamma (mouse) transcription inhibition | Drosophila S2 Gal4-RORgamma UAS-luciferase reporter, 20 h | Potency, µM (series often up to 53.6 µM), for inactives: top-dose activity change, negative = inhibition, actives largely listed as inhibitors | 310,000 compounds, 5.4% hits | AID 2551; note: potency is the fitted concentration of half-maximal effect; nearly all actives have a fitted effect of over 60% in size
Target sequence (P51450 whole entry, looked up, the tested form may be a part): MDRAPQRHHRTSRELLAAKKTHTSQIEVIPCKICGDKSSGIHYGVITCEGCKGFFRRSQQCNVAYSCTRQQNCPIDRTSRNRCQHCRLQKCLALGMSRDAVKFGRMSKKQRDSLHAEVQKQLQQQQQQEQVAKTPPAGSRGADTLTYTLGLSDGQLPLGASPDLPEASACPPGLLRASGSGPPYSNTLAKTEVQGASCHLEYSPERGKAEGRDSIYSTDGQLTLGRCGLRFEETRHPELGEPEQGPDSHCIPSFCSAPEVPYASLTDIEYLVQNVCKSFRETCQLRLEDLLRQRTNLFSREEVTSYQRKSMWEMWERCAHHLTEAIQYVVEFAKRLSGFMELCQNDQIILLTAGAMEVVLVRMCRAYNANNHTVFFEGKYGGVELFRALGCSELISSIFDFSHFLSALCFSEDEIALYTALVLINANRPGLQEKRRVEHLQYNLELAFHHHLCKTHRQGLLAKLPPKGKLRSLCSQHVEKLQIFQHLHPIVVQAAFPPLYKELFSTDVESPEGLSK
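Drosophila S2 cells stably expressing Gal4-DBD/mouse RORγ fusion under metallothionein promoter plus UAS-luciferase; compound 1 h, then 700 uM CuSO4 induction for 20 h at ambient temperature; inhibition read as reduced luminescence.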
DT40 TDP1 no CPT – qHTS for Inhibitors of human tyrosyl-DNA phosphodiesterase 1 (TDP1): qHTS in cells in absence of CPT | DT40 Tdp1-/- hTDP1 cells, no CPT, ATP luminescence, 48 h | Potency, µM (highest dose often 46.2 µM), for inactives: at the highest dose activity change, negative = growth inhibition, most hits filed as inhibitors | 420,000 compounds, 15% hits | AID 686978, 2013; note: potency is the fitted concentration of half-maximal effect; nearly all actives have a fitted effect of over 55% in size
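Cells were dispensed at 400 per well, compounds added by pin tool, plates incubated ≥48 hr at 37 °C, then CellTiter-Glo added for 30 min at room temperature before luminescence reading. Line: DT40 Tdp1-/- complemented with hTDP1; camptothecin omitted.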
DT40 TDP1 CPT – DT40-hTDP1 cell growth loss with CPT. chicken DT40 Tdp1-/-;hTDP1 cells + 20 nM CPT, ATP luminescence, 48 h. Potency, µM (highest dose often 46.2 µM), for inactives: top-dose activity change, negative = growth inhibition, hits mostly inhibitors. 420,000 compounds, 12% hits; note: potency is the fitted concentration of half-maximal effect; nearly all actives have a fitted effect of over 55% in size
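Chicken DT40 Tdp1-/- cells stably complemented with human TDP1 were seeded at 400 cells/well in medium containing 20 nM camptothecin, exposed to pin-transferred compounds, and grown at 37 °C for at least 48 hr. Viability was read as ATP luminescence.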
IL-1B inflam inh – inflammasome signaling inhibition, IL-1 beta readout; THP-1 LPS/ATP IL-1B secretion, AlphaLISA, 16 h; hits give low values; activity change, % at 57.5 µM; 360,000 compounds, 4.7% hits; AID 743279; in the data active = activity change below about -50%; inconclusive = mostly about -30% to -49%
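Secreted IL-1B measured by AlphaLISA bead assay after 16 h compound exposure of THP-1 cells; compounds (final up to 57.5 uM) added 1 h before LPS (250 ng/mL) and ATP (1.25 mM) stimulation; lower signal means less secretion.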
ELG1 DNA repair – blocks ELG1-dependent DNA repair in HEK293T cells; HEK293T ELG1-luciferase reporter, luminescence, 16 h; DNA damage induced by 5-fluorouridine; Potency, µM (titrated, usually from 46.1 µM), for the others: top-dose activity change, negative = inhibition, hits mostly inhibitors; 330,000 compounds, 2.3% hits; note: potency is the fitted concentration of half-maximal effect; nearly all actives have a fitted effect of over 55% in size
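5-Fluorouridine DNA damage + compound/DMSO, 2,000 cells/well, 16 h, 37 °C/5% CO2. ONE-Glo, 30 min RT, luminescence. Readout = decrease in reporter signal.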
Active calls of the source: *; ? = inconclusive; . = no result given; ! = repeats disagree; [ ] = another dose, or the depositor's remark. The list is not random: actives were taken first. Their share in the collection is about 21%. Unless noted, calls come from the whole dose curve; as a rule, active = well fitted curve in the direction sought with a large enough effect; inconclusive = small, poorly fitted or top-dose-only effect, or another doubt; inactive = no such curve, though single readings can be large; an effect the other way counts as inactive or inconclusive. % is set by controls: 0 for no effect and ±100 for the full control effect.

SMILES	Gal4-VP16 FLuc	RORg inh	DT40 TDP1 no CPT	DT40 TDP1 CPT	IL-1B inflam inh	ELG1 DNA repair
CCOC(=O)c1c(NC(=O)c2cc(=O)c3cc(C)cc(C)c3o2)sc(C)c1C	.	.	-3%	-13%	.	.
Cc1ccc(CNC(=O)CC(C)S(=O)(=O)c2ccc3c(c2)NC(=O)CS3)o1 (stereo unspecified)	-2%	-6%	?	-33%	-16	-4%
Cc1nn(C)c(C)c1CCC(=O)N1CCCC(C(=O)c2cccc(OC(C)C)c2)C1 (stereo unspecified)	?	-1%	?	18µM*	1	-6%
Cc1cc(F)ccc1NC(=O)CS(=O)(=O)c1cccc2nsnc12	.	.	-11%	11%	.	.
COc1ccc(OC)c(-c2csc(NC(=O)c3ccc(F)cc3)n2)c1	10µM*	11µM*	?	7.3µM*	-2	?
O=C(CCc1ccc(S(=O)(=O)N2CCOCC2)cc1)OCC(=O)c1ccccc1	.	.	-1%	8%	6	11%
CCc1ccc(OCC(=O)NNC(=S)NC(=O)C2CC2)c(Br)c1	-17%	?	13µM*	16µM*	110	-3%
Cc1c(C(=O)N2CCN(C(c3ccccc3)c3ccccc3)CC2)oc2ccccc12	.	.	?	16µM*	13	17%
O=C(CC1Sc2ncnn2C1=O)Nc1ccc(Br)cc1 (stereo unspecified)	25µM*	?	4.6µM*	2.1µM*	-11	5%
CCCNC(=O)C1(C)CCN(Cc2noc(-c3ccccc3OC)n2)C1 (stereo unspecified)	.	.	?	-24%	20	.
Cc1cccc(NC(=O)c2ccc(S(=O)(=O)N(C)C)cc2)n1	-4%	?	-20%	0%	-13	22%
COc1ccc(-c2nn(-c3ccccc3)cc2/C=N/N=C(N)N)cc1OC	-7%	25%	13µM*	23µM*	?	?
CSCCC(C(=O)NC(C)(C)C)n1c(-c2ccc3c(c2)OCO3)nc2ccccc21 (stereo unspecified)	.	.	21µM*	23µM*	11	.
COc1ccc(CC(=O)NCc2nc3cccnc3n2Cc2ccc(C)cc2)cc1	.	.	1%	-21%	.	.
COc1ccc(C)cc1NC(=O)CCCN1C(=S)NC(C)(C)CC1C (stereo unspecified)	4.5µM*	1µM*	?	-22%	13	2%
CCC1(c2ccccc2)NC(=O)N(CC(=O)Nc2ccc(N3CCOCC3)cc2)C1=O (stereo unspecified)	.	.	0%	-10%	-10	28%
Cc1sc2nc(CN3CCOCC3)[nH]c(=S)c2c1C	1%	-3%	?	?	39	-13%
C=CC[C@@H]1/C=C(\C)C[C@H](C)C[C@H](OC)[C@H]2O[C@@](O)(C(=O)C(=O)N3CCCC[C@H]3C(=O)O[C@H](/C(C)=C/[C@@H]3CC[C@@H](O)[C@H](OC)C3)[C@H](C)[C@@H](O)CC1=O)[C@H](C)C[C@@H]2OC	-6%	?	3µM*	3.3µM*	.	.
CCOc1ccc(NC(=O)COC(=O)C2COc3ccccc3O2)cc1 (stereo unspecified)	.	.	-6%	-30%	-3	.
Cc1ccc2c(c1)C1(SC(C)C(=O)N1c1ccc(Cl)cc1)C(=O)N2 (stereo unspecified)	.	.	4.1µM*	6.5µM*	37	.
Cc1cccc(NC(=O)COc2ccccc2C(=O)NC(C)c2ccccc2)c1 (stereo unspecified)	-13%	6%	29µM*	?	14	7%
COc1ccc(OC)c(CNS(=O)(=O)c2ccc(-c3cc(C(F)(F)F)on3)s2)c1	.	.	8.2µM*	8.2µM*	.	.
COc1cccc(NC(=S)N2CCC(c3ccc(C)cc3)C2)c1 (stereo unspecified)	?	?	7.3µM*	12µM*	-78*	?
CCOC(=O)c1c(C)[nH]c2cc(Br)c(O)cc12	1%	?	-9%	?	-9	?
COc1ccc(SC[C@H](CC(C)C)N2CCN(CCc3ccccc3)CCC2=O)cc1	18%	?	18µM*	15µM*	-1	-12%
SMILES	Gal4-VP16 FLuc	RORg inh	DT40 TDP1 no CPT	DT40 TDP1 CPT	IL-1B inflam inh	ELG1 DNA repair
CN1CCN(c2ccc(CNS(=O)(=O)Cc3cccc(C(F)(F)F)c3)cc2)CC1	?	30%	3.7µM*	6.5µM*	0	?
Cc1cccn2c(=O)c(C(=O)N3CCN(c4ccccc4F)CC3)cnc12	.	.	-16%	-15%	.	.
C=CCC1S/C(=N/N=C/c2cccs2)NC1=O (stereo unspecified)	5.6µM*	2µM*	?	-4%	10	15%
Cc1cccc(N=[N+]([O-])c2cccc(C)n2)n1	.	.	-22%	-12%	22	?
CCOc1ccccc1C(=O)NCc1nc2cccnc2n1Cc1ccc(C)cc1	.	.	16µM*	18µM*	.	.
CN(C(=O)COn1nnc2ccc(Cl)cc21)C1CCS(=O)(=O)C1 (stereo unspecified)	.	.	21%	-4%	-23	24%
CNC[C@@H]1OCc2ccccc2-c2c(n(C)c3ccccc23)C(=O)N([C@H](C)CO)C[C@H]1C	.	.	?	?	-7	.
COc1ccc(CC(=O)Nc2ccc(S(=O)(=O)N3CCC(C)CC3)cc2)c(OC)c1	.	.	8.2µM*	?	-10	?
CC(NC(=O)CN(C)CC(=O)Nc1cccc(F)c1)c1ccccc1 (stereo unspecified)	.	.	-6%	-22%	4	17%
CCc1ccc(C(=O)c2cn(Cc3ccc(F)cc3)c3cc(OC)c(OC)cc3c2=O)cc1	.	.	6.5µM*	5.8µM*	.	.
COc1cc(C(O)c2nc(/C=C/c3ccc(C(F)(F)F)cc3)cs2)ccc1F (stereo unspecified)	.	.	?	?	-20	.
CC(C)(C)OC(=O)N/N=C\c1ccc([N+](=O)[O-])s1	?	-19%	?	-1%	-19	?
COc1ccc(NC(=O)c2cccc(N3C(=O)C4C5C=CC(C5)C4C3=O)c2)cc1Cl (stereo unspecified)	?	?	16µM*	23µM*	33	?
COc1ccc(NC(=O)N(CCN2CCCC2)Cc2cc3cc(OC)c(OC)cc3[nH]c2=O)cc1	0%	12%	-25%	-9%	-8	0%
Cc1ccc(NCC(=O)Nc2cccc(S(=O)(=O)N(C)C)c2)cc1S(=O)(=O)N1CCCCCC1	.	.	7.3µM*	8.2µM*	?	-20%
COc1ccc(C(C(=O)NCc2ccccc2)n2c(-c3ccccn3)nc3ccccc32)cc1 (stereo unspecified)	.	.	?	16µM*	-16	.
Cc1ccc(S(=O)(=O)N2CCC(C(=O)Nc3ccccc3N3CCCCC3)CC2)cc1C	.	.	?	18µM*	16	-2%
Cc1cc2ncc(-c3cccs3)nc2cc1C	?	10µM*	?	-25%	8	?
Cc1cccc2cc(CN(C(=O)c3ccc(C(F)(F)F)cc3)C3CC3)c(N3CCC(O)CC3)nc12	.	.	?	-4%[9.04 µM]	.	.
O=C(NCCCN1CCOCC1)C1CCN(S(=O)(=O)c2cccc(Cl)c2Cl)CC1	.	.	3%	-25%	4	10%
